The structures appear in SMILES notation. Among all 52,000 compounds or so, about 1,700 (3.3%) were called active. The sample holds actives, similar compounds and a random draw of the others, so the mix is not that of the screen. Cut-off read from the data, not from the text of the source: active = survival mostly below about 52% (no sharp cut-off); inactive = mostly above about 56%.

The test relates to Wild type. Briefly: growth inhibition of S. aureus wild type versus tarO mutant, primary screen, teichoic acid synthesis inhibitors, RN4220, OD600 (AID 463173). To be noted: S. aureus RN4220 wild type/DeltatarO growth, OD600, 18 h, active compounds read low, screened at 18.75 µg/mL (by protocol).
Consider `CSc1cccc(Nc2cc(C(=O)NC3CCCCC3)c3ccccc3n2)c1`, for which the survival is 142% (inactive).
Next, `Cc1ccc(-c2nc(NC(=O)CSc3cc(C)c4ccccc4n3)ns2)cc1`: 71% (inactive).
Consider `Cc1cccc(N2CCN(C(=O)c3cc(S(=O)(=O)N4CCC(C)CC4)cn3C)CC2)c1C`, for which the survival was 49% (inactive).
As for `CN(Cc1ccccc1)C(=O)CSc1nc(-c2ccc(F)cc2)cc(C(F)(F)F)n1`, the survival was -4% (active).
Next, `CC1CCN(C(=O)CSc2nc(-c3ccc(F)cc3)cc(C(F)(F)F)n2)CC1`: 11% (active); `COC(=O)c1cc2occc2n1Cc1nc(-c2ccc(C)cc2)oc1C`: 48% (inactive).
Next, `Cc1cccn2c(=O)c(/C=C(\C#N)c3nc4ccccc4s3)c(Oc3ccc(Br)cc3)nc12`: 129% (inactive).
The same measure for `CCN(C(=O)c1cc2c(s1)-c1c(C)cccc1OC2)c1ccccc1F`: 96% (inactive); for `COc1ccc(-c2c3c(=O)n(C)c(=O)n(C)c3c3c(-c4ccccc4)nc4ccccc4n23)cc1`: 64% (inactive).
Consider `CC(C)(C)OC(=O)N1CCC(c2c(C(=O)NCc3ccccn3)cnn2-c2ccccc2)CC1`, for which the survival was 73% (inactive).
Next, `COc1cccc(Nc2sc(C(=O)c3ccc(Cl)cc3)c(N)c2C(=O)NCCc2ccc(OC)c(OC)c2)c1`: 75% (inactive); `CCOc1ccc(CCNC(=O)c2nn(-c3ccc(OC)c(Cl)c3)c(=O)c3c2c2ccccc2n3C)cc1OCC`: 88% (inactive).
For `COc1ccc(C(=O)c2cn(CC(=O)Nc3cc(C)ccc3C)c3nc(C)ccc3c2=O)cc1`, the survival was 146% (inactive).
Next, `CC(C)(C)C1CCc2c(sc(NC(=O)c3ccc(Cl)cc3)c2C(=O)NCc2ccco2)C1` (stereo not given): 95% (inactive); `COc1ccc(-c2cc(C(=O)O)n(Cc3ccccc3)n2)cc1`: 63% (inactive).
The same measure for `Cc1oc2ncnc(N3CCOCC3)c2c1C(=O)NCc1ccc(Cl)cc1`: 73% (inactive).
Next, `Cc1ccccc1Nc1c(-c2ccc(N3CCOCC3)cc2)nc2cccc(C)n12`: 59% (inactive); `CNS(=O)(=O)c1cn(CC(=O)N2CCN(c3ccc(Cl)cc3)CC2)cc1S(=O)(=O)NC`: 124% (inactive).
Consider `COc1ccc(Cn2c(CNC(=O)Cc3cccc([N+](=O)[O-])c3)nc3cccnc32)cc1`, for which the survival is -6% (active).
`O=C(NCc1ccc(F)cc1Cl)c1ccc(CSCc2ccccc2Cl)o1`: the survival was 53% (inactive).
The same measure for `CCOc1ccc(-n2c(SCC(=O)N3CCCC3)nc3c([nH]c4ccccc43)c2=O)cc1`: 73% (inactive); for `Cc1ccccc1CN1C(=O)C(O)(CC(=O)c2cccc(Br)c2)c2ccccc21` (stereo not given): 10% (active).
For the compound `COc1cccc(N2CCN(C(=O)c3cnc4c(C)cccn4c3=O)CC2)c1`, the survival is 91% (inactive).
The same measure for `CCC(C)NC(=O)c1ccc2c(c1)N(Cc1ccccc1)C(=O)c1ccccc1S2(=O)=O` (stereo not given): 85% (inactive); for `Cc1sc(NC(=O)C2c3ccccc3Oc3ccccc32)c(C(=O)OC(C)C)c1C`: 62% (inactive); for `COc1cc(NC(=O)c2ccccc2)c(OC)cc1NC(=O)CN1CCCCC1`: 109% (inactive).
Next, `COC(=O)c1ccc(NC(=O)CC2C(=O)N(c3ccc(F)cc3)C(=O)N2Cc2ccc(OC)cc2)cc1` (stereo not given): 131% (inactive); `CCOC(=O)c1cnc2ccc(OC)cc2c1NCCc1ccccc1`: 0% (active).
Next, `CN1CCN(C(=O)C(=O)Nc2c3c(nn2-c2ccc(Cl)cc2)CSC3)CC1`: 71% (inactive).
`Cc1ccc(N(CC(=O)Nc2ccc(Br)c(C)c2)S(=O)(=O)c2cccs2)cc1`: the survival was 82% (inactive).
Next, `COC(=O)c1sccc1S(=O)(=O)N(CC(=O)NCc1ccccc1)c1ccc(C)c(C)c1`: 14% (active); `Cc1cccc(C)c1OCc1cc(=O)n2c3c(sc2n1)CCCC3`: -1% (active).
The same measure for `CC(=O)c1cccc(NC(=O)C2CCN(S(=O)(=O)c3ccc4[nH]c(=O)ccc4c3)CC2)c1`: 75% (inactive); for `c1ccc(-n2ncc3c(NC4CCCC4)ncnc32)cc1`: 121% (inactive); for `O=C(c1cccs1)N1CCCc2ccccc21`: 124% (inactive).
The same measure for `Cc1ccc(-c2nnc3c4ccccc4c(-c4ccccc4)nn23)cc1`: 123% (inactive).
For `CCC1Oc2ccccc2N(CC(=O)NCc2ccccc2)C1=O` (stereo not given), the survival was -3% (active).
As to `CCOC(=O)C(Cc1c[nH]c2ccccc12)NC(=O)COc1ccc(Cl)c(C)c1` (stereo not given), the survival was 8% (active).
Next, `O=C(Nc1ccc2nc(SCCOc3ccccc3Cl)sc2c1)c1cccs1`: 72% (inactive).
The same measure for `O=C(NCCc1csc2nc(-c3ccc(F)cc3)nn12)c1ccco1`: 126% (inactive); for `Cc1cccc(C)c1Nc1c(-c2ccsc2)nc2cccc(C)n12`: 32% (inactive); for `CCOc1cc(CNCCSc2nnnn2C)cc(Cl)c1OCc1ccc(Cl)cc1`: -2% (active).
The same measure for `O=C(Cn1c(=O)sc2ccccc21)OCc1ccccc1`: 118% (inactive); for `CCOc1ccc(-n2c(=O)c3c(C)c(C)sc3n(Cc3ccc(C(C)(C)C)cc3)c2=O)cc1`: 19% (active).
Regarding `Cc1cccn2c(Nc3ccccc3)c(-c3ccc(N4CCOCC4)cc3)nc12`, the survival was 125% (inactive).
For `COc1cccc(C(=O)Nc2cc3c(cc2C(=O)c2ccc(C)cc2)OCCO3)c1`, the survival was 71% (inactive).
The same measure for `Cc1ccccc1NC(=O)CSc1nc(-c2ccc(F)cc2)nc2c1Cc1ccccc1O2`: 77% (inactive); for `CCOC(=O)c1c(C)[nH]c(C)c1S(=O)(=O)NCC(=O)Nc1cc(Cl)ccc1OC`: -6% (active); for `CCOc1ccc(S(=O)(=O)Nc2cccc(-c3ccc(OCC)nn3)c2)cc1`: 71% (inactive).
The same measure for `CCc1nnc2c(N3CCN(c4cccc(C(F)(F)F)c4)CC3)nc3ccccc3n12`: 120% (inactive); for `Cn1cc(S(=O)(=O)N2CCCCCC2)cc1C(=O)N1CCN(c2ccc(F)cc2)CC1`: 71% (inactive).
The same measure for `CCc1nnc(SC(CC)C(=O)NCCOC)c2cc3occc3n12` (stereo not given): 105% (inactive); for `Cc1cccc(NC(=O)c2sc3cccc(Cl)c3c2Cl)c1`: 6% (active); for `Cc1cc(-c2ccccc2)n2nc(-c3cccc(Br)c3)cc2n1`: 55% (inactive).
Take `Cc1cccc(C(=O)Nc2ccc(N3CC=C(c4ccccc4C)CC3)c(C(=O)O)c2)c1`: the survival was 66% (inactive).
With `CN(C)CCNC(=O)Cc1ccc(NC(=O)N2CCCCc3ccccc32)cc1`, the survival was 75% (inactive).
Next, `COc1ccc(OCc2nc3ccccc3n2C(C)C)cc1`: 102% (inactive); `CC(C)N(C(=O)Cn1cc(SCC(=O)Nc2ccccc2F)c2ccccc21)C(C)C`: 86% (inactive).
The same measure for `CCOC(=O)C1CCN(c2c(C(=O)c3ccc(C)cc3)cnc3ccc(F)cc23)CC1`: 3% (active).
The same measure for `CCC(CO)Nc1ncnc2c1cnn2-c1ccc(C)cc1` (stereo not given): -6% (active); for `Cc1ccc(N2C(=O)SC(N(CC(=O)O)c3ccccc3)C2=O)cc1` (stereo not given): 112% (inactive); for `CCOc1cccc(C2Nc3ccccc3-c3cc(C)nn32)c1O` (stereo not given): 145% (inactive).
On to `O=C(c1ccco1)c1cn(CCOc2ccc(Cl)cc2)c2ccccc12`, for which the survival is 68% (inactive).
The same measure for `Cc1ccc(C(=O)Nc2nnc(SCc3cc(=O)c4c(C)ccc(C)c4[nH]3)s2)cc1`: 93% (inactive).
Next, `COc1ccc(C(C)=O)cc1CSc1nc(NCc2ccccc2)c2ccccc2n1`: 85% (inactive); `N#Cc1ccc2ccn(CC(N)=O)c2c1`: 95% (inactive); `Cc1ccc(-n2c(SCCC(C)C)nc3sc4c(c3c2=O)CC(C)(C)OC4)cc1`: 76% (inactive).
Next, `Cc1ccc2c(CNCCc3ccco3)c(C(=O)O)n(Cc3ccc(F)cc3)c2c1`: 66% (inactive); `O=C(CSc1nnc(-c2ccc(F)cc2)o1)N1CCCc2ccccc21`: 66% (inactive); `CCOC(=O)c1cnc2nc(NCc3cccc(Br)c3)[nH]n2c1=O`: 98% (inactive).
Turning to `O=C(CSc1nc2c([nH]c3ccccc32)c(=O)n1-c1ccccc1F)Nc1cccc(C(F)(F)F)c1`, the survival was 71% (inactive).
The same measure for `NC(=O)c1ccccc1NC(=O)c1ccc(-c2ccc(Br)cc2)o1`: 95% (inactive); for `CCOc1ccccc1NC(=O)CN(c1cc(C)cc(C)c1)S(=O)(=O)c1c(C)nn(C)c1C`: 69% (inactive).
For `CN(C)c1ccc(CNC(=O)C2CCN(S(=O)(=O)c3cn(C)cn3)CC2)cc1`, the survival is -2% (active).
`CCOC(=O)c1cnc2c(C)c(Cl)ccc2c1NCCc1ccccc1`: the survival is -3% (active).
The same measure for `O=C(Nc1c(C(=O)N2CCOCC2)cnn1-c1ccccc1)c1ccccc1F`: 104% (inactive).
`O=C(CSc1c2c(nc3cc(Cl)ccc13)CCCC2)N1CCN(c2ccccc2)CC1`: the survival was 44% (inactive).
The same measure for `COc1ccc(NCc2cccn2-c2nnc(N3CCCCCC3)s2)cc1`: 78% (inactive).
For `O=c1cc2nc(-c3ccccc3)nc(SCc3cccc(Br)c3)n2[nH]1`, the survival was 73% (inactive).
The same measure for `Cc1cccc(C)c1NCc1nnc(SCC(N)=O)n1-c1ccccc1`: 110% (inactive).
The same measure for `CCOc1ccc(N(CC)C(=O)Cn2cnc3sc(C)c(S(=O)(=O)N4CCN(c5ncccn5)CC4)c3c2=O)cc1`: 78% (inactive); for `Cc1ccccc1C(=O)Nc1sc2c(c1C(=O)N1CCCCC1)CCC(C)C2` (stereo not given): 36% (inactive).
The same measure for `CCN(CC)CCCNC(=O)CCCn1ncn2c(cc3occc32)c1=O`: 85% (inactive); for `CCOC(=O)c1cnc2ccc(C(=O)OC)cc2c1Nc1ccc(OCc2ccccc2Cl)cc1`: 129% (inactive).
Turning to `CCOC(=O)c1c(NC(=O)CS(=O)(=O)c2ccc(C)cc2)sc2c1CCC(C)C2` (stereo not given), the survival is 73% (inactive).
The same measure for `CCN(CC)CC(=O)Nc1nc2ccc(OC)cc2s1`: 103% (inactive).
Turning to `CC(C)(C)OC(=O)N1CCC(c2c(C(=O)NCCN3CCOCC3)cnn2-c2ccccc2)CC1`, the survival is 64% (inactive).
The same measure for `Cc1nn(CCC(=O)NCc2ccc(N(C)C)cc2)c(=O)c2nn(-c3ccccc3)c(C)c12`: 87% (inactive).
The same measure for `CCOC(=O)c1ccc(N2C(=O)c3n[nH]c(-c4ccco4)c3C2c2ccc(C)cc2)cc1` (stereo not given): 32% (inactive); for `COc1ccc(C2c3c(n(C)c4ccccc34)C(=O)N2CC(=O)Nc2ccccc2Cl)cc1` (stereo not given): 135% (inactive).
Next, `Cc1ccc(OC(=O)c2cc(-c3ccc4c(c3)OCCO4)on2)c(C)c1`: -6% (active); `COc1cc(NS(=O)(=O)c2c(C)nc3sc(C)c(C)n3c2=O)cc(OC)c1`: 90% (inactive).
Consider `CC(C)OCCCNc1ncnc2sc3c(c12)CCCC3`, for which the survival is 79% (inactive).
The same measure for `CC(C)c1ccc(NC(=O)CN2C(=O)COc3ccc(S(=O)(=O)N4CCCCCC4)cc32)cc1`: 109% (inactive).
Next, `Cc1cc(C)cc(OC(C)C(=O)Nc2c(C(=O)c3ccccc3)oc3ccccc23)c1` (stereo not given): -1% (active).

These data come from PubChem BioAssay AID463173 (ICCB-Longwood Screening Facility, Harvard Medical School, 2010).
